Sampled rows, rich in hits. Any-hit rate of the full collection: about 1%.
HEK293 viab: reduces viability of HEK-293 SNCA reporter cells; Potency, µM (series often up to 57.1 µM), for inactives: at the highest dose activity change, negative = cytotoxicity, hits mostly cytotoxic; 150,000 tested, 0.12% active; HEK-293-SNCA-luc viability, GF-AFC fluorescence, 24 h; AID 1671193;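 further: potency means the concentration at half of the fitted maximal effect; 0% = DMSO-treated cells and -100% = medium-only wells without cells; nearly all actives have a fitted effect of over 30% in size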
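Cytotoxicity counterscreen: after 24 h compound treatment of genome-edited SNCA-luciferase HEK-293 cells, live-cell protease substrate GF-AFC read by fluorescence after 30 min; activity scaled between DMSO (0%) and medium-only (-100%), curves Hill-fitted.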
SNCA expr inhib: SNCA gene expression inhibition; 140,000 tested, 0.17% active; AID 1671194; HEK-293 SNCA-luciferase knock-in, luminescence, 24 h; Potency, µM (series often up to 57.2 µM), inactives show at the highest dose activity change, negative = inhibition, hits mostly inhibitors;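 further: potency means the concentration at half of the fitted maximal effect; plate controls were DMSO cells for no effect and cell-free wells for full effect; nearly all actives have a fitted effect of over 45% in size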
IP6K1 inhibitor: inhibitors of human IP6K1; Q92551; IP6K1 kinase, ADP-Glo luminescence, 2 h; hits give low values; activity change, % (series mostly up to about 58 µM); 140,000 tested, 0.81% active; in the data active means activity change below about -25%
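ADP-Glo luminescence measures ADP made by human IP6K1 during a 2 h RT reaction with ATP/IP6 (mix at 1.3 mM/130 uM); top library doses 57.5 and 19.1 uM final.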
GPT2 inh: blocks human glutamate pyruvate transaminase 2. Recombinant GPT2, coupled pyruvate oxidase/HRP Amplex Red fluorescence. Potency, µM (highest dose often 57.7 µM), for inactives: at the top dose activity change, negative = inhibition, hits mostly inhibitors. 100,000 tested, 0.25% active. AID 1671188; further: potency means the concentration at half of the fitted maximal effect; nearly all actives have a fitted effect of over 60% in size
Target sequence (Q8TD30 whole entry, looked up): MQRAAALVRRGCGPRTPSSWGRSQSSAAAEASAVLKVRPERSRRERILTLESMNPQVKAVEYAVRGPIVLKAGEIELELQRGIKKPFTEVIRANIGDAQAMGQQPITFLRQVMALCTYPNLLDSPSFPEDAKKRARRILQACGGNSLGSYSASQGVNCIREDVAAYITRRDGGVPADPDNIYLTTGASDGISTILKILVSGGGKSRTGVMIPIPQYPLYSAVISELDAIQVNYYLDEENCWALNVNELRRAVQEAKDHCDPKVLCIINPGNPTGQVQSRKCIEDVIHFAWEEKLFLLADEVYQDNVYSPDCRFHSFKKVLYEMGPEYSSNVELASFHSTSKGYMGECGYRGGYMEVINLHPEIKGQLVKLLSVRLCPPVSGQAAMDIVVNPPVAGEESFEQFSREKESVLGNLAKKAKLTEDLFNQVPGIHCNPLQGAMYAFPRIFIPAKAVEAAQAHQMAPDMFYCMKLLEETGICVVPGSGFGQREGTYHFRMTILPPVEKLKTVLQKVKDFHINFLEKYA
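Inhibition is scored from Amplex Red fluorescence generated when pyruvate oxidase and HRP act on pyruvate released by GPT2. Reactions contain 10ng/uL enzyme, 250uM a-KG and 2mM L-alanine and run 30 min at room temperature.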
IP6K1 inh cnf: human IP6K1 inhibition, confirmatory; 1,200 tested, 13% active; shares compounds with IP6K1 inhibitor; Potency, µM (doses to about 49 µM), for inactives: at the top dose activity change, negative = inhibition, actives largely listed as inhibitors; AID 1645852; recombinant IP6K1 kinase, ADP-Glo luminescence, 2 h; further: potency means the concentration at half of the fitted maximal effect; nearly all actives have a fitted effect of over 65% in size
Active calls of the source: *; i = inactive; u = inconclusive; x = no result shown; [ ] = remark or other dose. Unless noted, the call rests on the fitted dose curve; in most records, active means well fitted curve in the direction sought with a large enough effect; inconclusive means small, poorly fitted or top-dose-only effect, or another doubt; inactive means no such curve, though single readings can be large; an effect the other way counts as inactive or inconclusive. Unless noted, on the % scale 0 is the no-effect control and ±100 the full control effect.

SMILES	HEK293 viab	SNCA expr inhib	IP6K1 inhibitor	GPT2 inh	IP6K1 inh cnf
CCOc1ccc(CNC(=O)C2CCN(S(=O)(=O)c3cn(C)cn3)CC2)cc1	6.8%	-14.6%	-26.3*	x	17.4%
CCOc1ccc(-c2cc(C(=O)Oc3ccc(C#N)cc3)no2)cc1	10.0%	-3.0%	-27.1*	x	u
COc1ccc(Nc2ccnc(N3CCCC(C(=O)N4CCC(c5ccccc5)CC4)C3)n2)cc1 (configuration not stated)	u	u	13.6	-10.4%	x
C=C1CC2OC(=O)C(=C)C2C(OC(=O)/C(C)=C\C)CC2(C)OC1=CC2=O (configuration not stated)	u	x	-8.1	u	x
O=S(=O)(NCCc1csc2nc(-c3ccc(F)cc3)nn12)c1ccc(Br)cc1	-16.3%	-21.6%	3.4	x	x
COc1cc(NC(=O)Cn2c(=O)nc(-c3ccccc3F)c3cc(Cl)ccc32)cc(OC)c1	u	u	-28.5*	x	u
C/C=C(\C)C(=O)O[C@H]1[C@@H](O[C@]2(COC(=O)CC(C)C)O[C@H](COC(=O)C(C)C)[C@@H](OC(C)=O)[C@@H]2O)O[C@H](COC(C)=O)[C@@H](O)[C@@H]1O	-2.9%[23.9 µM]	x	-37.7*	i	u
Cc1cc(Cl)ccc1NC(=O)CCn1ccn2nc3c(c2c1=O)CCCC3	-2.7%	-23.5%	0.2	i	x
CNC(=O)c1cc(C2CC2)nc2c1c(C1CCN(C(=O)c3ccc(C(F)(F)F)cc3)CC1)nn2C	x	x	-6.8	x	x
COc1ccc(-c2nnc(C3CCN(C(=O)c4ccccc4F)CC3)o2)cc1	u	u	-29.3*	x	u
Fc1ccc(CN2CC[C@H](c3nc4ccc(C(F)(F)F)cc4[nH]3)C2)cc1F	31.6µM*	7.94µM*	10.2	u	x
Cc1cn2c(=O)c(S(=O)(=O)NCCc3ccc(Cl)cc3)c(C)nc2s1	4.2%	13.2%	-6.1	x	x
Fc1ccccc1CNCc1ccc(-c2ccnc3[nH]ccc23)cc1	7.4%	x	-42.2*	4.8%	u
O=C(Nc1cccc2ccccc12)O[C@@H]1CO[C@H]2[C@@H]1OC[C@@H]2NC(=S)Nc1ccc(Cl)cc1	-10.0%	u	1.7	i	x
Cc1ccc(CNc2oc(-c3ccc(COc4ccc(Cl)cc4)o3)nc2C#N)cc1	4.0%	-17.3%	-29.9*	x	12.0%
O=C(Nc1cc(Cl)ccc1Cl)c1cc(S(=O)(=O)N2CCCc3ccccc32)ccc1F	12.7%	41.8%	-30.1*	x	-7.7%
c1ccc(CN2CCCCC2c2nc(CCOCC3CCCC3)no2)nc1 (configuration not stated)	4.2%[12.5 µM]	22.4µM*	5.0	-6.1%	x
O=C(CS)Nc1ccccc1	u	32.1%[25.6 µM]	-27.0*	-7.2%	u
Cc1nn(-c2ccccc2)c2c1C(C(C)C)N(C1CCCN(C(=O)Nc3ccc(Cl)cc3)C1)C2=O (configuration not stated)	x	x	-2.7	x	x
CN1CCCN(S(=O)(=O)c2cccc(Br)c2)c2ccccc21	-27.9%	u	-2.0	-15.5%	x
FC(F)(F)c1ccccc1-c1nc(NCc2ccccc2)c2ccccc2n1	x	x	x	x	30.6%
CCOC(=O)c1ccccc1NC(=O)c1c(-c2ccccc2)noc1C	5.2%	u	-30.7*	x	-13.8%
COc1cccc(NC(=O)CSc2ncc(S(=O)(=O)c3ccc(C)c(C)c3)c(=O)[nH]2)c1	14.8%	u	-29.3*	x	u
Cc1noc(C)c1-c1cc2c(cc(C)n2C)c(-c2ccnn2C)n1	5.2%[87.6 µM]	10.6%[87.6 µM]	-10.7	4.1%[88.5 µM]	x
CCC[C@H]1CN(C(=O)c2ccccc2Cc2ccc(C)cc2)C[C@@H]1N	-2.4%	10.8%	-25.9*	i	-6.3%
SMILES	HEK293 viab	SNCA expr inhib	IP6K1 inhibitor	GPT2 inh	IP6K1 inh cnf
O=C(NCC1CCCO1)c1cc(-c2ccccc2F)cc2c1OCCN2Cc1cccnc1 (configuration not stated)	-21.8%	-13.5%	-14.6	i	x
COc1ccc(-c2nc3cc(C)ccn3c2NC(=O)c2ccc(C)c(C)c2)cc1	u	23.0%	-13.7	x	x
CCCCN1CCN(C(=O)c2csc(N3CCN(c4cccc(Cl)c4)CC3)n2)CC1	u	u	-10.7	1.0%	x
COc1ccc(CNC(=O)C2CCN(c3nccc(Nc4ccc(OC)cc4)n3)CC2)cc1	3.4%[12.5 µM]	33.2%	8.2	-2.4%	x
O=C(NCc1ccc(Cl)cc1)c1ccc2nnc(-c3cccc(C(F)(F)F)c3)n2c1	-20.4%	u	5.5	i	x
CCC1CN(C(=O)Nc2cc(OC)cc(OC)c2)c2ccccc2S1 (configuration not stated)	4.0%	-29.6%	-23.6	x	x
COc1cccc(-c2ccc(CN3CCCC(NC(=O)Nc4ccccc4)C3)cc2)c1 (configuration not stated)	-4.8%	20.2%	-0.9	-7.4%	x
CNC(=O)c1cc(-c2ccc(CO)cc2)cc2c1OCCN2Cc1cccnc1	6.3%[87.6 µM]	3.0%[87.6 µM]	-26.5*	-0.5%[88.5 µM]	21.9%
O=C(NCc1ccccc1)c1ccc2nnc(C3CCCC3)n2c1	10.3%[87.6 µM]	14.5%[87.6 µM]	-2.5	i	x

Screening results from PubChem BioAssay.
